The structures appear in SMILES notation. Where “and” joins values, the source holds several entries; their conditions need not be identical. Equal values may be shown once. About 83,000 compounds went through this panel and 20% of them were active in at least one assay; those are over-represented in the sample as a whole.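 Assay: single dose, 48 h. Readout: percent growth (0 = no net growth; negative = cell death). Active: <10.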 Calls of active or inactive are those of the source.

Some test systems named below: T-47D breast; BT-549 breast; MDA-MB-435 melanoma; SW-620 colon; MCF7 breast; HCT-116 colon; HCC-2998 colon; KM12 colon.
Experiment in all cases: NCI-60 one-dose screen, 48 h (100 = growth as untreated, 0 = no growth, -100 = all killed)
What all share (conditions): 10 µM unless noted

As to `NC(=S)NN=C1CCC(C2CCCCC2)CC1` (stereo not given), the growth in the test on T-47D breast is 44.1% (inactive) and 40% (inactive); in the test on BT-549 breast it was 102% (inactive) and 92.5% (inactive); in the test on MDA-MB-435 melanoma, 79.1% (inactive) and 77.2% (inactive); in the test on SW-620 colon, 84.6% (inactive) and 88.6% (inactive); in the test on MCF7 breast, 83% (inactive) and 95.1% (inactive); in the test on HCT-116 colon, 73.9% (inactive) and 78.6% (inactive). Also, the growth with HCC-2998 colon is 92.9% (inactive) and 94.7% (inactive); with KM12 colon it was 94.5% (inactive) and 93.9% (inactive).
Take `COc1cc2c(Nc3ccc(Cl)c(Cl)c3F)ncnc2cc1OCC1C[C@@H]2CN(C)C[C@@H]2C1` (stereo not given in full): the growth is -74.6% (active) and -6.7% (active) with T-47D breast; -87.2% (active) and 36.9% (inactive) in the test on BT-549 breast; -95.8% (active) and -38% (active) in the test with MDA-MB-435 melanoma; -76.6% (active) and 6.96% (active) in the test on SW-620 colon; -71.9% (active) and 13.4% (inactive) with MCF7 breast; -85.4% (active) and 7.79% (active) in the test with HCT-116 colon. The growth was -87.7% (active) and 22.2% (inactive) in the test on HCC-2998 colon; -88.5% (active) and 39.9% (inactive) with KM12 colon.
Take `CC(=O)NC(Cc1ccccc1)C(=O)Oc1ccc2ccccc2c1` (stereo not given): the growth was 99.3% (inactive) and 108% (inactive) in the test on T-47D breast; 110% (inactive) in the test on BT-549 breast; 119% (inactive) and 107% (inactive) in the test with MDA-MB-435 melanoma; 107% (inactive) and 96.7% (inactive) in the test on SW-620 colon; 113% (inactive) and 97.8% (inactive) in the test on MCF7 breast; 113% (inactive) and 114% (inactive) in the test with HCT-116 colon. Besides, in the test with KM12 colon, the growth was 103% (inactive) and 94.8% (inactive).
Consider `Cc1cc(O)c(C(C)C)cc1N`, for which the growth in the test with T-47D breast was 16.1% (inactive) and 71.8% (inactive); with BT-549 breast, 109% (inactive) and 98.1% (inactive); with MDA-MB-435 melanoma it was 117% (inactive) and 98.9% (inactive); in the test on SW-620 colon, 109% (inactive) and 102% (inactive); in the test on MCF7 breast it was 94.3% (inactive) and 92.7% (inactive); in the test on HCC-2998 colon, 105% (inactive) and 94.2% (inactive). The growth with KM12 colon is 110% (inactive) and 114% (inactive).
As for `CCOc1ccc2nc3cc(N)ccc3c(N)c2c1`, the growth in the test with T-47D breast was 7.14% (active) and -4.55% (active); in the test on BT-549 breast, 35.7% (inactive) and -3.05% (active); in the test on MDA-MB-435 melanoma, 91.7% (inactive) and 98.2% (inactive); in the test with SW-620 colon, 46.1% (inactive) and 50% (inactive); in the test with MCF7 breast it was 16.8% (inactive); in the test on HCT-116 colon it was 46.4% (inactive) and 29.6% (inactive). The growth in the test with KM12 colon is 45.1% (inactive) and 31.5% (inactive).
As to `COc1cc(NS(C)(=O)=O)ccc1Nc1c2ccccc2nc2c(C)cccc12`, the growth was 2.65% (active) and 4.75% (active) in the test with T-47D breast; 3.76% (active) and 4.61% (active) in the test with BT-549 breast; 37.1% (inactive) and 45.7% (inactive) in the test on MDA-MB-435 melanoma; 6.14% (active) and 16.4% (inactive) in the test on SW-620 colon; 14.1% (inactive) and 14% (inactive) in the test with MCF7 breast; 0.292% (active) and 8.67% (active) in the test on HCT-116 colon. Also, the growth in the test with KM12 colon is -32.8% (active) and 7.97% (active).
Consider `Oc1ccccc1/C=N\NC(=S)N/N=C/c1ccccc1O`, for which the growth with T-47D breast is 48.4% (inactive) and 51.6% (inactive); in the test with BT-549 breast, 47.3% (inactive) and 49.8% (inactive); in the test with MDA-MB-435 melanoma it was 56.3% (inactive) and 44.2% (inactive); in the test with SW-620 colon, 47.5% (inactive) and 50.7% (inactive); in the test on MCF7 breast, 25.6% (inactive) and 26.8% (inactive); in the test with HCT-116 colon, 28% (inactive) and 22.9% (inactive). Also, the growth in the test on KM12 colon was 39% (inactive) and 28.2% (inactive).
On to `CC(O)(CC(=O)CC(=O)c1ccccc1)c1ccccc1` (stereo not given), for which the growth was 108% (inactive) and 109% (inactive) with T-47D breast; 93.4% (inactive) and 95.8% (inactive) with BT-549 breast; 97.8% (inactive) in the test with MDA-MB-435 melanoma; 99.9% (inactive) and 107% (inactive) with SW-620 colon; 108% (inactive) and 123% (inactive) in the test on MCF7 breast; 101% (inactive) and 92.8% (inactive) in the test on HCC-2998 colon. Further, the growth with KM12 colon is 103% (inactive) and 104% (inactive).
Turning to `O=[N+]([O-])c1ccccc1N(S(=O)(=O)c1ccccc1)S(=O)(=O)c1ccccc1`, the growth in the test with T-47D breast was 105% (inactive) and 92.7% (inactive); in the test with BT-549 breast, 106% (inactive); in the test on MDA-MB-435 melanoma, 100% (inactive) and 98.1% (inactive); in the test on SW-620 colon, 102% (inactive) and 97.3% (inactive); in the test with MCF7 breast, 127% (inactive); with HCT-116 colon it was 110% (inactive) and 91.4% (inactive). In the test with KM12 colon, the growth is 96.1% (inactive) and 92% (inactive).

These data come from PubChem BioAssay (NCI).
